The results in this text go back to PubChem BioAssay (Tox21).

Assay [1] can be described thus: Nuclear factor erythroid 2-related factor 2/antioxidant responsive element (Nrf2/ARE) small molecule agonists: qHTS cell viability counter screen in human keratinocytes (AID 1919968; active = well fitted cell-killing curve with a large enough effect in the repeat runs; note: nearly all actives have a fitted effect of over 55% in size; note: potency is the fitted concentration of half-maximal effect). A digest of the protocol: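 Cells of the KeratinoSens line were plated at 1,500 per well and left for 5 h before compound transfer from DMSO stocks. After a 23 h incubation (37 C, 5% CO2), CellTiter-Fluor was added. Signal was taken as fluorescence intensity 1 h later.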

Assay [2] in a line: Nuclear factor erythroid 2-related factor 2/antioxidant responsive element (Nrf2/ARE) small molecule agonists: luciferase reporter gene qHTS assay in human keratinocytes (AID 1919969). Note: nearly all actives have a fitted effect of over 35% in size. Note: potency is the fitted concentration of half-maximal effect.
In assay [3] the target is Gonadotropin-releasing hormone receptor (Homo sapiens) (UniProt P30968). In words: Human gonadotropin-releasing hormone receptor (GnRHR) small molecule agonists, calcium flux assay in GnRHR-HEK293 cells (AID 1920063). Note: nearly all actives have a fitted effect of over 35% in size. The method, boiled down: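 Compounds dissolved in DMSO are pin-transferred onto dye-loaded GnRHR-HEK293 cells, which were seeded 18 h before at 37 C/5% CO2. Calcium signal is read as fluorescence intensity at 1 s intervals for 3 min.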
Sequence of Gonadotropin-releasing hormone receptor (Homo sapiens) (P30968 whole entry, looked up): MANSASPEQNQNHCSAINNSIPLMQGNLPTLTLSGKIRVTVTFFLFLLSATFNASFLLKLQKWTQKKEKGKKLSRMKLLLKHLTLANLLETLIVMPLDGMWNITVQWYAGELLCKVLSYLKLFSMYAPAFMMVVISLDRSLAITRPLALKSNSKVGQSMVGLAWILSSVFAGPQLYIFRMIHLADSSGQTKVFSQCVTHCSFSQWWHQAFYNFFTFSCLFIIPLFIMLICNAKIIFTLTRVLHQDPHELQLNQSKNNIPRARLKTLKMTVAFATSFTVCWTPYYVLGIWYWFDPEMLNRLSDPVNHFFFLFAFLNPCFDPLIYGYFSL

A short description of assay [4]: G protein-coupled receptor (GPCR) small molecule agonists, calcium flux assay: HEK293 wild type cell line counter screen (AID 1920065). The method, boiled down:
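Tox21 10K compounds, 15 concentrations each in triplicate, pin-transferred in DMSO onto dye-loaded cells; kinetic read at 480/540 nm for 3 min, 1 s intervals.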

The nature of assay [5]: p53 small molecule agonists, cell-based qHTS assay with human liver microsomes (AID 1963577).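 Note: p53 response element beta-lactamase reporter cells with liver microsomes plus NADPH.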 A digest of the protocol:
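Reporter activation was measured by LiveBLAzer fluorescence intensity in p53RE-bla cells, which had been exposed to compounds for 16 h at 37 C alongside 0.5 mg/mL human liver microsomes and 0.5 mg/mL NADPH (final concentrations).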

A short description of assay [6]: p53 small molecule agonists, cell-based qHTS assay with rat liver microsomes (AID 1963578). The method, boiled down:
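Compound in DMSO added to p53RE-bla cells 5 h post-plating; rat microsomes/NADPH 0.5 mg/mL final; 16 h, 37 C; LiveBLAzer 2 h RT.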

The nature of assay [7]: p53 small molecule agonists, cell-based qHTS assay with human liver microsomes: qHTS cell viability counter screen (AID 1963579). Note: nearly all actives have a fitted effect of over 45% in size. A digest of the protocol:
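HLM-supplemented (0.5 mg/mL final) and NADPH-supplemented (0.5 mg/mL final) p53RE-bla cultures, 4,000 cells per well, were dosed with compounds in DMSO for 16 h at 37 C; luminescent ATP detection (CellTiter-Glo, 30 min, room temperature) quantified surviving cells.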

The nature of assay [8]: p53 small molecule agonists, cell-based qHTS assay with rat liver microsomes: qHTS cell viability counter screen (AID 1963580). Note: nearly all actives have a fitted effect of over 45% in size. A digest of the protocol: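 Counter screen for cytotoxicity under metabolic activation: rat liver microsomes and NADPH, 0.5 mg/mL final each, added with compounds to p53RE-bla HCT-116 cells; 16 h at 37 C, then ATP luminescence read.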
Assay [9] in a line: p53 small molecule agonists, cell-based qHTS assay: qHTS cell viability counter screen (AID 1963581). Note: nearly all actives have a fitted effect of over 45% in size. A digest of the protocol: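 ATP content measured by luminescence in HCT-116 p53RE-bla cells treated 16 h at 37 C, same wells as the reporter screen.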
Assay [10] can be described thus: p53 small molecule agonists, cell-based qHTS assay (AID 1963582; active = well fitted activation curve with a large enough effect in the signal ratio in the repeat runs, not every such curve was filed as active; the % refers to the signal ratio). A digest of the protocol:
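16 h compound exposure (37 C) of p53 response element–bla cells, preceded by 5 h recovery at 37 C/5% CO2; read-out via LiveBLAzer B/G FRET substrate, 2 h RT, fluorescence intensity.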

The nature of assay [11]: cAMP Responsive Elements (CRE) small molecule agonists, cell-based qHTS assay (AID 1963590). A digest of the protocol:
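HEK 293T cells stably bearing CRE-bla were plated at 2,000 cells per well and rested 18 h. Compounds, positive controls or DMSO were added for 3 h at 37 C. LiveBLAzer B/G substrate was then loaded for 2 h at room temperature.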

Assay [12] in a line: cAMP Responsive Elements (CRE) small molecule antagonists, cell-based qHTS assay (AID 1963591; active = well fitted inhibition curve with a large enough effect in the signal ratio in the repeat runs, not every such curve was filed as active; the % refers to the signal ratio). The method, boiled down:
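First, CRE-bla HEK293T cells settled 18 h at 37 C. Next, compound and 0.25 uM final NKH477 were applied for 3 h. Last, LiveBLAzer B/G substrate was loaded for 2 h at room temperature.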

Assay [13] has as its target Beta-2 adrenergic receptor (Homo sapiens) (UniProt P07550). In words: Adrenergic beta2 receptor (ADRB2) small molecule antagonists, cell-based qHTS assay (AID 1963592). Note: series mostly up to about 92 µM; nearly all actives have a fitted effect of over 50% in size. The method, boiled down: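 Assay format: CHO-ADRB2 cells, 18-20hr seeding at 37C/5% CO2, then compound plus 1nM isoproterenol agonist mix for 0.5hr RT. Homogeneous time-resolved fluorescence cAMP detection after 1hr, expressed as 665/615 nm ratio.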

Assay [14] concerns the target D(2) dopamine receptor (Homo sapiens) (UniProt P14416). Nature of the assay: Dopamine D2 receptor (DRD2) small molecule agonists, cell-based qHTS assay (AID 1963594). Note: nearly all actives have a fitted effect of over 35% in size. The method, boiled down: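 HEK293 cells stably expressing DRD2 were cultured 24 h at 37 C, then given Ro20-1724 (0.1 mM final) and compounds for 10 min at room temperature. NKH477 (200nM) was then added for 30 min. cAMP was read by HTRF.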

For assay [15] the target is unchanged. Nature of the assay: Dopamine D2 receptor (DRD2) small molecule antagonists, cell-based qHTS assay (AID 1963595; active = well fitted inhibition curve with a large enough effect in the signal ratio in the repeat runs, with a control signal flat; the % refers to the signal ratio). A digest of the protocol:
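Human DRD2 antagonist qHTS measuring cAMP by HTRF. The cells are exposed to compound for 10 min, then to NKH477 (200 nM) and quinpirole (12 nM) for 30 min at RT, with Ro20-1724 (0.1 mM) present throughout.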

For assay [16], the target named is 5-hydroxytryptamine receptor 2A (Homo sapiens) (UniProt P28223). In words: 5-hydroxytryptamine receptor 2A (HTR2A) small molecule agonists, cell-based qHTS assay (AID 1963587). Note: nearly all actives have a fitted effect of over 30% in size. A digest of the protocol:
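HTR2A-CHO cells, plated 18 h at 37 C/5% CO2, dye-loaded 1 h at 37 C; compounds in DMSO added by pin tool (agonist mode). Intracellular calcium flux read as kinetic fluorescence on FDSS over 2 min at 1 s intervals.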

Assay [17] deals with Muscarinic acetylcholine receptor M1 (Homo sapiens) (UniProt P11229). In words: Cholinergic receptor muscarinic 1 (CHRM1) small molecule agonists, cell-based qHTS assay (AID 1963589). Note: nearly all actives have a fitted effect of over 35% in size. A digest of the protocol:
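Homogeneous fluorescence calcium flux, agonist mode. Human M1-expressing CHO cells; compound dosed at 15 concentrations, three independent runs; signal sampled every 1 sec.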

The target of assay [18] is 5-hydroxytryptamine receptor 2A (Homo sapiens) (UniProt P28223). Nature of the assay: 5-hydroxytryptamine receptor 2A (HTR2A) small molecule antagonists, cell-based qHTS assay (AID 1963586). Note: nearly all actives have a fitted effect of over 45% in size. The method, boiled down:
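CHO cells stably expressing human HTR2A were plated for 18 h at 37 C, then loaded with calcium dye for 1 h. Compounds were preincubated 5 min at room temperature before DOI (4 nM solution) was added. Kinetic fluorescence was read for 3 min.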

For assay [19], the target named is Muscarinic acetylcholine receptor M1 (Homo sapiens) (UniProt P11229). Nature of the assay: Cholinergic receptor muscarinic 1 (CHRM1) small molecule antagonists, cell-based qHTS assay (AID 1963588). Note: nearly all actives have a fitted effect of over 40% in size. A digest of the protocol: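 Compounds were tested at 15 concentrations in three independent runs. Dye-loaded CHRM1-CHO cells were exposed 5 min at room temperature before stimulation by acetylcholine added at 50nM. Intracellular calcium was read kinetically on FDSS for 3 min.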
Sequence of Muscarinic acetylcholine receptor M1 (Homo sapiens) (P11229 whole entry, looked up): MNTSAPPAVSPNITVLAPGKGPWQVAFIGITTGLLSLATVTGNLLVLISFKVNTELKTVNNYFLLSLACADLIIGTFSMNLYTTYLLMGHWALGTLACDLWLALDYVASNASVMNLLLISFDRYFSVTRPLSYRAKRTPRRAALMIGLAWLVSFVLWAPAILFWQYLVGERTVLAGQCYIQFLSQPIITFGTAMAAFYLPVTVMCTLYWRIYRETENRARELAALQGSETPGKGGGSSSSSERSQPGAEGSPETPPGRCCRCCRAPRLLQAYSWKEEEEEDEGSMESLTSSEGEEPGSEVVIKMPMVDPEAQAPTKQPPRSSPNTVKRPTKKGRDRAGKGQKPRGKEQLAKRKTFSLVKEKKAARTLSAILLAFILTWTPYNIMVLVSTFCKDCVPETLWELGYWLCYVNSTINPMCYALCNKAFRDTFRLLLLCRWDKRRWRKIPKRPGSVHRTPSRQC

A number with no mark means an inactive call. Inconclusive results are not listed. The source made the active and inactive calls. Unless noted, calls come from the whole dose curve.

Sequence of D(2) dopamine receptor (Homo sapiens) (P14416 whole entry, looked up): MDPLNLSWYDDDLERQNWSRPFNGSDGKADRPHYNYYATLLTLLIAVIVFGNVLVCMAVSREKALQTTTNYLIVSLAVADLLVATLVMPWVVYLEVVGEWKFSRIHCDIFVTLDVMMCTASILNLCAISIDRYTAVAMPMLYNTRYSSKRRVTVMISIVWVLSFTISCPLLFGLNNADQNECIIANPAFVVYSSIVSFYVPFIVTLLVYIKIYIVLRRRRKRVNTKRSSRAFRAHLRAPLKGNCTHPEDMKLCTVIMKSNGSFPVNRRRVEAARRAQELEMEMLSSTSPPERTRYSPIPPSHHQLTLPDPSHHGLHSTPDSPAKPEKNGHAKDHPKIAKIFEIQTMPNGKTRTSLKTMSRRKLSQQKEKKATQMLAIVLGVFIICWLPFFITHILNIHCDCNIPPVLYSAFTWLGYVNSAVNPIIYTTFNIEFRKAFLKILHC
Sequence of 5-hydroxytryptamine receptor 2A (Homo sapiens) (P28223 whole entry, looked up): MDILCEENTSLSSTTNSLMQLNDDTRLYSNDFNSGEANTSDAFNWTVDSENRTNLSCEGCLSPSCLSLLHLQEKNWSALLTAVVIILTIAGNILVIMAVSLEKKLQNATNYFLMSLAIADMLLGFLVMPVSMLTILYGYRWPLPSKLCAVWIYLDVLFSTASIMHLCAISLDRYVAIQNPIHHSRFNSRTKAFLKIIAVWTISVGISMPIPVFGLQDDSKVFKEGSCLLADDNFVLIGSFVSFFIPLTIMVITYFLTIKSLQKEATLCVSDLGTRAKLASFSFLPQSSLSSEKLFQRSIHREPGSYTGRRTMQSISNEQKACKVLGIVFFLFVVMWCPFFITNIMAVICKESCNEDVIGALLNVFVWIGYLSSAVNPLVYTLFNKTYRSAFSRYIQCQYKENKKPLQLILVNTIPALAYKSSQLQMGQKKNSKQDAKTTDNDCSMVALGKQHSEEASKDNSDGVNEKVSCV
Sequence of Beta-2 adrenergic receptor (Homo sapiens) (P07550 whole entry, looked up): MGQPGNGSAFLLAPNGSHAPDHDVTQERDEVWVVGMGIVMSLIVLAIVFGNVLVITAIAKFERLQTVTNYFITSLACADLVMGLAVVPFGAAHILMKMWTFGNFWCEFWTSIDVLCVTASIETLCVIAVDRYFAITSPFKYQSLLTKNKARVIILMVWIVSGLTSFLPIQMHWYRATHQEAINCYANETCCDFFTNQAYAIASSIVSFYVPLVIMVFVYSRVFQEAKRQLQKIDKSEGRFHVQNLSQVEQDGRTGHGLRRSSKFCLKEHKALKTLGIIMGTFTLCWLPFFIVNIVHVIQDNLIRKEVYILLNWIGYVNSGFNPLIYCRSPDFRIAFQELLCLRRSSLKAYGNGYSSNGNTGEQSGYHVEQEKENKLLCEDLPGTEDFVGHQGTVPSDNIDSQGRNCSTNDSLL

As to `C[C@H]1O[C@H](O[C@H]2[C@H](O)[C@@H](O)[C@@H](O[C@H]3[C@H](O)[C@@H](O)[C@H](O)O[C@@H]3CO)O[C@@H]2CO)[C@H](O)[C@@H](O)[C@@H]1N[C@H]1C=C(CO)[C@@H](O)[C@H](O)[C@H]1O`, the Potency result in assay [1], in assay [2], in [3], in assay [5], in assay [6] and in assay [7] was “inactive” each time. In addition, the Potency result in assay [8], in assay [9], in assay [10], in assay [11], in assay [12] and in assay [13] was “inactive” throughout. Further, the Potency entry in assay [14] and in [15] was “inactive” each time. Besides, in [4], the result was inactive.

In the case of `CCN(CC)CCOC(=O)C1(c2ccccc2)CCCC1`, the Potency entry in [1], in assay [2], in [3], in [5], in [6] and in assay [7] was “inactive” throughout. Besides, the Potency result in assay [8], in [9], in [10], in [16], in assay [17] and in assay [11] was “inactive” throughout. Besides, the Potency entry in [12], in assay [13], in assay [14] and in assay [15] was “inactive” each time. Moreover, in assay [4], the result was inactive.

`CN1CCN(C(c2ccccc2)c2ccccc2)CC1`: the Potency entry in [1], in [2], in [3], in assay [5], in [6] and in assay [7] was “inactive” in each case. Also, the Potency entry in [8], in assay [9], in [10], in [11], in assay [13] and in assay [14] was “inactive” in each case. Besides, the Potency result in assay [15] was “inactive”. In assay [4], the result was inactive.

In the case of `O=C(NCCO[N+](=O)[O-])c1cccnc1`, the Potency result in [1], in assay [2], in assay [3], in assay [5], in [6] and in assay [7] was “inactive” in each case. Moreover, the Potency result in assay [8], in assay [9], in assay [18], in [19], in assay [17] and in assay [11] was “inactive” each time. Moreover, the Potency result in assay [12], in assay [13], in assay [14] and in assay [15] was “inactive” throughout. In addition, the outcome in assay [4] was inactive.

`O=P(O)(O)OCC(O)CO` (centres undefined): the Potency entry in assay [1], in assay [2], in assay [3], in [5], in assay [6] and in [7] was “inactive” in each case. Moreover, the Potency entry in assay [8], in [9], in assay [10], in assay [16], in assay [19] and in assay [17] was “inactive” in each case. For the same compound, the Potency entry in [11], in assay [12], in assay [13], in assay [14] and in assay [15] was “inactive” throughout. Also, the result in assay [4] was inactive.

With `CCOc1ccc2ccccc2c1C(=O)N[C@@H]1C(=O)N2[C@@H]1SC(C)(C)[C@@H]2C(=O)O`, the Potency result in assay [1], in assay [2], in assay [3], in assay [5], in assay [6] and in assay [7] was “inactive” in each case. Also, the Potency result in [8], in assay [9], in [18], in assay [16], in [19] and in [17] was “inactive” in each case. Besides, the Potency result in assay [11], in assay [12], in assay [13], in assay [14] and in assay [15] was “inactive” each time. The result in assay [4] was inactive.

Turning to `N#CSc1ccc(N)c([N+](=O)[O-])c1`, the Potency was 43.5 µM (active) in assay [1] and 24.5 µM (active) in assay [2]. Besides, the Potency entry in [3], in assay [5], in [6], in assay [7], in [8] and in [9] was “inactive” throughout. The Potency entry in [18], in assay [19], in [17], in [12], in assay [13] and in assay [15] was “inactive” in each case. The result in assay [4] was inactive.
